Data as given in PubChem BioAssay (NCI).
About 79,000 compounds went through this panel and 15% of them were active in at least one assay; those are over-represented in the sample as a whole. The source made the active and inactive calls. Cut-off read from the data, not from the text of the source: active = growth inhibition above about 70%; inactive = the rest.

Columns and labels:
[1] = NCI Yeast Anticancer Drug Screen. Data for the rad52 strain (AID 147);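 note: 0% = growth of vehicle-treated control cultures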; settings: S. cerevisiae rad52 mutant growth inhibition, hits give high values
How it was run: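 Here a repair-compromised yeast strain receives each compound; its growth is then quantified and normalised to vehicle-only controls.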

[2] = NCI Yeast Anticancer Drug Screen. Data for the wt1 strain (AID 149);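 note: 0% = growth of vehicle-treated wt1 cultures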; settings: S. cerevisiae wt1 strain (SPY 50644) growth inhibition, hits give high values
How it was run: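 Yeast wt1 strain exposed to compounds; growth inhibition measured relative to vehicle-treated controls.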

[3] = NCI Yeast Anticancer Drug Screen. Data for the rad50EPP+ strain (AID 151);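 note: 0% = growth of vehicle-treated control cultures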; settings: S. cerevisiae rad50 mutant strain, hits give high values
How it was run: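 Read-out is yeast growth inhibition relative to vehicle; cells used were the rad50EPP+ strain.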

[4] = NCI Yeast Anticancer Drug Screen. Data for the mgt1 strain (AID 153); settings: S. cerevisiae mgt1 mutant growth inhibition, hits give high values
How it was run: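 Measured: inhibition of mgt1 yeast growth by compound, normalized to vehicle-treated cultures.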

[5] = NCI Yeast Anticancer Drug Screen. Data for the rad50 strain (AID 155);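 note: 0% = growth of vehicle-only cultures of the same strain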; settings: S. cerevisiae rad50 strain growth inhibition, hits give high values
How it was run: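 Yeast carrying a defined DNA repair defect were exposed to test compounds, and growth was compared with vehicle-treated controls to give percent inhibition.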

[6] = NCI Yeast Anticancer Drug Screen. Data for the mec2-1 strain (AID 157); settings: S. cerevisiae mec2-1 strain, hits give high values
How it was run: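 Using mec2-1 yeast: add compound, measure growth, express inhibition versus vehicle-treated cultures.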

[7] = NCI Yeast Anticancer Drug Screen. Data for the rad14 strain (AID 159);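 note: 0% = growth of vehicle-treated control cultures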; settings: S. cerevisiae rad14 strain growth inhibition, hits give high values
How it was run: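 Yeast cells carrying a defined DNA-repair defect were exposed to compounds, and growth inhibition was calculated relative to vehicle-treated control cultures.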

[8] = NCI Yeast Anticancer Drug Screen. Data for the sgs1 mgt1 strain (AID 161);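 note: 0% = growth of cultures given vehicle only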; settings: S. cerevisiae sgs1 mgt1 strain, hits give high values
How it was run: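 Percent growth inhibition was derived by comparing compound-exposed mutant yeast with vehicle-exposed cultures. The strain carries alterations in DNA damage repair.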

[9] = NCI Yeast Anticancer Drug Screen. Data for the CLN2oe strain (AID 163);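 note: 0% = growth of vehicle-only control cultures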; settings: S. cerevisiae CLN2oe strain, hits give high values
How it was run: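 Whole-cell yeast growth assay. A strain engineered for altered cell-cycle control received compound, and inhibition relative to vehicle-treated cultures was recorded.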

[10] = NCI Yeast Anticancer Drug Screen. Data for the cln2 rad14 strain (AID 165);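 note: 0% = growth equal to vehicle treated cultures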; settings: S. cerevisiae cln2 rad14 strain, hits give high values
How it was run: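 Yeast strain cln2 rad14, bearing defects in cell cycle control and DNA repair, serves as the test system; values reflect growth inhibition compared with vehicle.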

[11] = NCI Yeast Anticancer Drug Screen. Data for the bub3 strain (AID 167); settings: S. cerevisiae bub3 mutant strain, hits give high values
How it was run: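 Compounds were applied to a genetically altered yeast strain carrying a cell-cycle control defect. Growth inhibition was scored against vehicle-treated controls.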

[12] = NCI Yeast Anticancer Drug Screen. Data for the wt2 strain (AID 169);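 note: 0% = growth of vehicle-treated yeast cultures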; settings: S. cerevisiae wt2 strain growth inhibition, hits give high values
How it was run: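 Treated yeast vs. vehicle-treated yeast: growth inhibition determined.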

[13] = NCI Yeast Anticancer Drug Screen. Data for the mlh1 strain (AID 171);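 note: 0% = growth of vehicle-treated control cultures of the same strain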; settings: S. cerevisiae mlh1 strain growth inhibition, hits give high values
How it was run: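 A yeast strain with a defined genetic lesion serves as the test organism. Cultures receive compound or vehicle, and growth is measured.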

[14] = NCI Yeast Anticancer Drug Screen. Data for the sgs1 strain (AID 173);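 note: 0% = growth of vehicle-only control cultures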; settings: S. cerevisiae sgs1 mutant, hits give high values
How it was run: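 A genetically defined yeast mutant is incubated with the test compound, and its growth is compared to that of the same strain given vehicle.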

[15] = NCI Yeast Anticancer Drug Screen. Data for the mlh1 rad18 strain (AID 175); settings: S. cerevisiae mlh1 rad18 strain growth inhibition, hits give high values
How it was run: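 Steps: expose repair-defective yeast to compound; measure growth; express inhibition against vehicle-treated controls.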

[16] = NCI Yeast Anticancer Drug Screen. Data for the rad18 strain (AID 177); settings: S. cerevisiae rad18 mutant growth inhibition, hits give high values
How it was run: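 Measured value is growth inhibition of a yeast strain bearing a DNA repair alteration, referenced to vehicle-treated cells.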

[17] = at 5.0 µM (retest, dose inferred, filed as 0.5)
[18] = at 50.0 µM (retest, dose inferred, filed as 5.0)

Measured: growth inhibition

CC1(C)CC(=O)C(/C=N/c2nc(-c3ccc(Br)cc3)cs2)=C(O)C1
active: [1]; at 33.0 µM 95% | [1]; at 100.0 µM 97% | [2]; at 33.0 µM 91% | [3]; at 33.0 µM 95% | [3]; at 100.0 µM 98% | [4]; at 33.0 µM 96% | [4]; at 100.0 µM 98% | [5]; at 33.0 µM 94% | [5]; [18] 96% | [5]; at 50.0 µM 99% | [5]; at 100.0 µM 97% | [6]; at 33.0 µM 96% | [6]; [18] 97% | [6]; at 50.0 µM 97.5% | [6]; at 100.0 µM 98% | [7]; at 33.0 µM 95% | [7]; at 100.0 µM 98% | [8]; [18] 98% | [8]; at 50.0 µM 99.2% | [9]; at 33.0 µM 93% | [9]; at 100.0 µM 97% | [10]; [18] 97% | [10]; at 50.0 µM 98.3% | [11]; at 33.0 µM 96% | [11]; [18] 98% | [11]; at 50.0 µM 98.8% | [11]; at 100.0 µM 98% | [12]; at 33.0 µM 93% | [12]; at 100.0 µM 98% | [13]; at 33.0 µM 96% | [13]; at 100.0 µM 98% | [14]; at 33.0 µM 97% | [14]; at 100.0 µM 98% | [15]; [18] 99% | [15]; at 50.0 µM 98.8% | [16]; at 33.0 µM 96% | [16]; at 100.0 µM 97%
inactive: [1]; at 1.2 µM 11% | [1]; at 3.7 µM 20% | [1]; at 11.0 µM 53% | [2]; at 1.2 µM 1% | [2]; at 3.7 µM 4% | [2]; at 11.0 µM 17% | [2]; at 100.0 µM 60% | [3]; at 1.2 µM 5% | [3]; at 3.7 µM 17% | [3]; at 11.0 µM 51% | [4]; at 1.2 µM 4% | [4]; at 3.7 µM 6% | [4]; at 11.0 µM 37% | [5]; at 1.2 µM 3% | [5]; at 3.7 µM 32% | [5]; [17] -4% | [5]; at 11.0 µM 48% | [6]; at 1.2 µM 7% | [6]; at 3.7 µM 11% | [6]; [17] -10% | [6]; at 11.0 µM 35% | [7]; at 1.2 µM 6% | [7]; at 3.7 µM 6% | [7]; at 11.0 µM 36% | [8]; [17] -8% | [9]; at 1.2 µM 1% | [9]; at 3.7 µM 7% | [9]; at 11.0 µM 31% | [10]; [17] 65% | [11]; at 1.2 µM 3% | [11]; at 3.7 µM 3% | [11]; [17] -22% | [11]; at 11.0 µM 24% | [12]; at 1.2 µM 0% | [12]; at 3.7 µM 3% | [12]; at 11.0 µM 29% | [13]; at 1.2 µM 3% | [13]; at 3.7 µM 5% | [13]; at 11.0 µM 30% | [14]; at 1.2 µM 10% | [14]; at 3.7 µM 15% | [14]; at 11.0 µM 49% | [15]; [17] 0% | [16]; at 1.2 µM 2% | [16]; at 3.7 µM 5% | [16]; at 11.0 µM 37%

CC1(C)OC(=O)C(=Cc2ccc([N+](=O)[O-])s2)C(=O)O1
active: [1]; at 100.0 µM 98% | [3]; at 33.0 µM 86% | [3]; at 100.0 µM 88% | [4]; at 33.0 µM 95% | [5]; [18] 89% | [5]; at 100.0 µM 98% | [6]; [18] 99% | [6]; at 50.0 µM 89.3% | [6]; at 100.0 µM 70% | [7]; at 100.0 µM 99% | [8]; [18] 100% | [8]; at 50.0 µM 90% | [9]; at 100.0 µM 97% | [10]; [18] 81% | [11]; [18] 100% | [11]; at 50.0 µM 85% | [12]; at 100.0 µM 71% | [13]; at 100.0 µM 71% | [14]; at 100.0 µM 98% | [15]; at 50.0 µM 92.3% | [16]; at 33.0 µM 85%
inactive: [1]; at 1.2 µM -17% | [1]; at 3.7 µM -35% | [1]; at 11.0 µM -31% | [1]; at 33.0 µM -14% | [2]; at 1.2 µM -28% | [2]; at 3.7 µM -33% | [2]; at 11.0 µM -14% | [2]; at 33.0 µM 32% | [2]; at 100.0 µM 35% | [3]; at 1.2 µM -17% | [3]; at 3.7 µM -20% | [3]; at 11.0 µM -2% | [4]; at 1.2 µM -8% | [4]; at 3.7 µM 15% | [4]; at 11.0 µM 26% | [4]; at 100.0 µM 50% | [5]; at 1.2 µM -9% | [5]; at 3.7 µM -7% | [5]; [17] 28% | [5]; at 11.0 µM -13% | [5]; at 33.0 µM -6% | [5]; at 50.0 µM 68.6% | [6]; at 1.2 µM -28% | [6]; at 3.7 µM -5% | [6]; [17] 23% | [6]; at 11.0 µM -23% | [6]; at 33.0 µM 12% | [7]; at 1.2 µM -12% | [7]; at 3.7 µM -5% | [7]; at 11.0 µM 2% | [7]; at 33.0 µM 9% | [8]; [17] 56% | [9]; at 1.2 µM 14% | [9]; at 3.7 µM 26% | [9]; at 11.0 µM 29% | [9]; at 33.0 µM 63% | [10]; [17] 47% | [10]; at 50.0 µM 30.8% | [11]; at 1.2 µM -18% | [11]; at 3.7 µM -13% | [11]; [17] 48% | [11]; at 11.0 µM -8% | [11]; at 33.0 µM 60% | [11]; at 100.0 µM 5% | [12]; at 1.2 µM 0% | [12]; at 3.7 µM -9% | [12]; at 11.0 µM -7% | [12]; at 33.0 µM 62% | [13]; at 1.2 µM -28% | [13]; at 3.7 µM -24% | [13]; at 11.0 µM -33% | [13]; at 33.0 µM 38% | [14]; at 1.2 µM -31% | [14]; at 3.7 µM -25% | [14]; at 11.0 µM -15% | [14]; at 33.0 µM 48% | [15]; [17] 10% | [15]; [18] 51% | [16]; at 1.2 µM 10% | [16]; at 3.7 µM 21% | [16]; at 11.0 µM 32% | [16]; at 100.0 µM 69%
